The text below walks through data of PMC7862700, “An all-to-all approach to the identification of sequence-specific readers for epigenetic DNA modifications on cytosine”.

Holding throughout (assay): DAPPL (digital affinity profiling via proximity ligation, sequencing); 10 mM Tris-HCl pH 7.5, 50 mM NaCl, 1 mM DTT, 4% glycerol, room temperature, 30 min; GST-TFs on glutathione beads, 16-mer random dsDNA library, 0.1% formaldehyde crosslink after washing; high values mean tight binding
For test [1], the target named is T1, FEV (Homo sapiens, UniProt Q99581 1-238).
T1 sequence: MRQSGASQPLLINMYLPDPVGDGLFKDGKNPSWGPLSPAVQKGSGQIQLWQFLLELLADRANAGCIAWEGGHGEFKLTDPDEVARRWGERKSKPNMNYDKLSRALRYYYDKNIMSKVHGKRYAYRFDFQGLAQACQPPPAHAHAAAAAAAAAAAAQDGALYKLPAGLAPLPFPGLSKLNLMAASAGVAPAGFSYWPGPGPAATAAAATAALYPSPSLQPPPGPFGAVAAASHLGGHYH
Conditions: protein: recombinant; tags: N-terminal GST; dsDNA, one strand shown. In outline: (§1)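 A tag-only sample was pooled with DNA-barcoded human transcription factors that had been expressed in yeast as GST fusions and captured on glutathione beads. The pools were incubated for 30 min at room temperature with 200 nmole of a random double-stranded 16-mer DNA library in Tris/NaCl/DTT/glycerol buffer, then washed, crosslinked with 0.1% formaldehyde, proximity-ligated (BsaI/T4 ligase, 1 h, 37 °C), PCR-amplified and sequenced on an Illumina NextSeq500. Binding signal is each hexamer's read frequency for a factor divided by its frequency for the tag-only sample.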

For test [2], the target named is ETV5 (Homo sapiens, UniProt P41161 1-510). Conditions: protein: recombinant; tags: N-terminal GST; dsDNA, one strand shown. In outline:
as §1

The target of test [3] is HSF1 (Homo sapiens, UniProt Q00613 1-529). Conditions: protein: recombinant; tags: N-terminal GST; chain copies: 3; dsDNA, one strand shown. Summed up: as §1
HSF1, sequence (Q00613 whole entry): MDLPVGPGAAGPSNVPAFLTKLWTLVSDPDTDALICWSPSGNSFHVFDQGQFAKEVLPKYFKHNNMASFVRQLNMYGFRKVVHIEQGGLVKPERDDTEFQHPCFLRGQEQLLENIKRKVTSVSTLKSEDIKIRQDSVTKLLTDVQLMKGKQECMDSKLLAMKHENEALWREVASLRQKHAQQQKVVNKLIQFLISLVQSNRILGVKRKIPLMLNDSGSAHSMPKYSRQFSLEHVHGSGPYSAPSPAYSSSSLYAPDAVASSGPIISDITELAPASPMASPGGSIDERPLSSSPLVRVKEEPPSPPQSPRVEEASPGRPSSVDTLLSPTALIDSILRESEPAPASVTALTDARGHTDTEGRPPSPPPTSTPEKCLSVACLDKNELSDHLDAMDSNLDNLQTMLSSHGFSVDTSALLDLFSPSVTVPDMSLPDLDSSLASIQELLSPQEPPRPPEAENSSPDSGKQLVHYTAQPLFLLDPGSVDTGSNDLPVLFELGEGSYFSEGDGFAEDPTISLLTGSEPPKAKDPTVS
Test [4] concerns the target T2, SPIC (Homo sapiens, UniProt Q8N5J4 1-248).
T2 sequence: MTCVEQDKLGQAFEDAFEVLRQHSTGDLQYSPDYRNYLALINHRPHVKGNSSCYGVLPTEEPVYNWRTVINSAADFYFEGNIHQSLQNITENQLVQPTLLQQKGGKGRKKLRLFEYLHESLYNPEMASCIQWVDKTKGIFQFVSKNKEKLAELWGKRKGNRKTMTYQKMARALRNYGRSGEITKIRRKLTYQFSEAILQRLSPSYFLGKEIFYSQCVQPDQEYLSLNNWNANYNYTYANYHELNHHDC
Conditions: protein: recombinant; tags: N-terminal GST; dsDNA, one strand shown. Summed up:
as §1

Test [5] concerns the target ELF4 (Homo sapiens, UniProt Q99607 1-663). Conditions: protein: recombinant; tags: N-terminal GST; dsDNA, one strand shown. In outline:
as §1

The target in test [6] is T3, ELK4 (Homo sapiens, UniProt P28324-2 1-405).
T3 sequence: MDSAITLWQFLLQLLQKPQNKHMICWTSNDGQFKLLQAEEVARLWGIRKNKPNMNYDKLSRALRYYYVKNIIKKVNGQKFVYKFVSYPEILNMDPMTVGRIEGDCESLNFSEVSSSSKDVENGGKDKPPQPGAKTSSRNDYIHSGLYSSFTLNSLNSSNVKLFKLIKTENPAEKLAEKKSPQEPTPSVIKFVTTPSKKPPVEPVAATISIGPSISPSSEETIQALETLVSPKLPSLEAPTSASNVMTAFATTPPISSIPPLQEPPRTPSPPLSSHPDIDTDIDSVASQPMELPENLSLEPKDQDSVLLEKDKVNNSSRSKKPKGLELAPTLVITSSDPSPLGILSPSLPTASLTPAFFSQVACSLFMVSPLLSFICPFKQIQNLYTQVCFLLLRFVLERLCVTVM
Conditions: protein: recombinant; tags: N-terminal GST; dsDNA, one strand shown. Summed up: as §1

In test [7] the target is T4, ETV2 (Homo sapiens, UniProt O00321 1-342).
T4 sequence: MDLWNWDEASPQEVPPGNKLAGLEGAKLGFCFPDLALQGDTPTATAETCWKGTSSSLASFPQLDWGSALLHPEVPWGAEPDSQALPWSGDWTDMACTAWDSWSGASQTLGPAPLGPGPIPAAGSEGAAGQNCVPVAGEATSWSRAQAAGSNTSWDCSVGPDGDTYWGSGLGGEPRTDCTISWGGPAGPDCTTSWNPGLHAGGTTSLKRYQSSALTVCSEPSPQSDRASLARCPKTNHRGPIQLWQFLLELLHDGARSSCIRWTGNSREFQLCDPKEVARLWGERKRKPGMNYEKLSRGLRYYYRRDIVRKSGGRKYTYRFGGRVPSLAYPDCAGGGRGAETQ
To be noted: protein: recombinant; tags: N-terminal GST; dsDNA, one strand shown. Summed up: as §1

In test [8] the target is T5, ELF3 (Homo sapiens, UniProt P78545 1-371).
T5 sequence: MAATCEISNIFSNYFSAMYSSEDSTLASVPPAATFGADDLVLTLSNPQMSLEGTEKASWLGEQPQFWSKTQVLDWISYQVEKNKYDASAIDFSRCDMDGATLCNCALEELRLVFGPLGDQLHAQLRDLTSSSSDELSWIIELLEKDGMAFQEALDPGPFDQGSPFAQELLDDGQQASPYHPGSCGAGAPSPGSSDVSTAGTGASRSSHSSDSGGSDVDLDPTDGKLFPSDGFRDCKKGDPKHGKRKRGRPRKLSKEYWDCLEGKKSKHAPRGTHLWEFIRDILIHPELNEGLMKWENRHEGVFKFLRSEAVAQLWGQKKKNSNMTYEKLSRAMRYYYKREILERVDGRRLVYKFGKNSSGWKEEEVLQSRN
Conditions: protein: recombinant; tags: N-terminal GST; dsDNA, one strand shown. Summed up: as §1

The target in test [9] is CRX (Homo sapiens, UniProt O43186 1-299). Conditions: protein: recombinant; tags: N-terminal GST; dsDNA, one strand shown. Summed up: as §1
CRX, sequence (O43186 whole entry): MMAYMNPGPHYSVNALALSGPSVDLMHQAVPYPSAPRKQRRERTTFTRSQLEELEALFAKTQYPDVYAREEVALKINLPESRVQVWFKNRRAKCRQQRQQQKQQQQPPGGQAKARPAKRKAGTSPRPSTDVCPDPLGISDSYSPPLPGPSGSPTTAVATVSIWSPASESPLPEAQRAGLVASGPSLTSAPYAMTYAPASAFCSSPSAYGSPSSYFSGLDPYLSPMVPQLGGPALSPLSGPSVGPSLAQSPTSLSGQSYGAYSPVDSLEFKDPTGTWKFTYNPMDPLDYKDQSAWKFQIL
Test [10] concerns the target ETV1 (Homo sapiens, UniProt P50549 1-477). Conditions: protein: recombinant; tags: N-terminal GST; dsDNA, one strand shown. In outline: as §1
The target in test [11] is T6, ERF (Homo sapiens, UniProt P50548 1-548).
T6 sequence: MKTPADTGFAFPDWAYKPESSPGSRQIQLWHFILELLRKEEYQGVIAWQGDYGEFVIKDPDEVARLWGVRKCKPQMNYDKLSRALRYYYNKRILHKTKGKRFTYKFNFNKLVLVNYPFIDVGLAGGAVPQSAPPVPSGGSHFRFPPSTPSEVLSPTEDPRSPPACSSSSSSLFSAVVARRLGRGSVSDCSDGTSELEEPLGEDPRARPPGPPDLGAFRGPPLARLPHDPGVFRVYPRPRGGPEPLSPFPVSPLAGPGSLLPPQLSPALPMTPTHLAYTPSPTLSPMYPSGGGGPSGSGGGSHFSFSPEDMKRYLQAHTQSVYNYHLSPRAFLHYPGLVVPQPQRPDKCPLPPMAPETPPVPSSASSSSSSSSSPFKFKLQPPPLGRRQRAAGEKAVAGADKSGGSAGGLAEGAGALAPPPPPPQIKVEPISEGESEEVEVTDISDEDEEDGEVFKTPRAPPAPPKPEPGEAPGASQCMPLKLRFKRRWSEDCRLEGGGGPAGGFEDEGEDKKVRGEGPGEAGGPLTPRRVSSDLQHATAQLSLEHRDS
To be noted: protein: recombinant; tags: N-terminal GST; dsDNA, one strand shown. In outline: as §1

Test [12] addresses T7, ETV3L (Homo sapiens, UniProt Q6ZN32 1-361).
T7 sequence: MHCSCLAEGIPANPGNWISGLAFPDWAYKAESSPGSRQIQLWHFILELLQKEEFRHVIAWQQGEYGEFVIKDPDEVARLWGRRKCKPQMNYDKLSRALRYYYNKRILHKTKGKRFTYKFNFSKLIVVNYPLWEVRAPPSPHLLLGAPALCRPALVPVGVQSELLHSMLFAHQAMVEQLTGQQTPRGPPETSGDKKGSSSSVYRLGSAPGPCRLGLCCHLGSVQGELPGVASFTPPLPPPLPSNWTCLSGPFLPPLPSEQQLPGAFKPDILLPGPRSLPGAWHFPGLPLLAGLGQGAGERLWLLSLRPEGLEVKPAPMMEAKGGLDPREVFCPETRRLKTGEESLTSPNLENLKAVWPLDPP
Conditions: protein: recombinant; tags: N-terminal GST; dsDNA, one strand shown. Summed up:
as §1

In test [13] the target is T8, ETS2 (Homo sapiens, UniProt P15036 1-469).
T8 sequence: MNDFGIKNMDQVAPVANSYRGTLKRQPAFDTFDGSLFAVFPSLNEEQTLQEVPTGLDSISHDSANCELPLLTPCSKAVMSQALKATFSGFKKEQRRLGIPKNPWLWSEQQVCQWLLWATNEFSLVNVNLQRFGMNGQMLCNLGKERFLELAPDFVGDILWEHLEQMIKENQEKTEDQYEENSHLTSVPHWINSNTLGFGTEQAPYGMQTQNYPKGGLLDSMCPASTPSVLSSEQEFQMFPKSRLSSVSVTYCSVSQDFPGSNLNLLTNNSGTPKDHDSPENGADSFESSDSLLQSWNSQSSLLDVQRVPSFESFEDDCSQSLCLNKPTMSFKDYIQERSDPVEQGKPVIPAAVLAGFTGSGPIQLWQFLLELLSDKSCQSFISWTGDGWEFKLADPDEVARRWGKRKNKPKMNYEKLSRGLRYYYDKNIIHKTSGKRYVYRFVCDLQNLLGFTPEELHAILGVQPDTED
Conditions: protein: recombinant; tags: N-terminal GST; dsDNA, one strand shown. In outline: as §1

Test [14] deals with T9, SPDEF (Homo sapiens, UniProt O95238 1-335).
T9 sequence: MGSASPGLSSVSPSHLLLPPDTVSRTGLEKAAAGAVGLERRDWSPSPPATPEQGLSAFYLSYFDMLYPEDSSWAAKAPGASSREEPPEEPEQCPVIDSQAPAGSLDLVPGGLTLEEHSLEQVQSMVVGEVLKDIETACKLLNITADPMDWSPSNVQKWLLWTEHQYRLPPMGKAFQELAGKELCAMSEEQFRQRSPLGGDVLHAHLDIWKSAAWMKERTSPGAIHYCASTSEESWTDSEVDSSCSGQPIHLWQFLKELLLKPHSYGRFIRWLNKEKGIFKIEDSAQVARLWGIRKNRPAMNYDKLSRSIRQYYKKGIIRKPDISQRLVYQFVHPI
To be noted: protein: recombinant; tags: N-terminal GST; dsDNA, one strand shown. Summed up: as §1

In test [15] the target is T10, ETV7 (Homo sapiens, UniProt Q9Y603 1-341).
T10 sequence: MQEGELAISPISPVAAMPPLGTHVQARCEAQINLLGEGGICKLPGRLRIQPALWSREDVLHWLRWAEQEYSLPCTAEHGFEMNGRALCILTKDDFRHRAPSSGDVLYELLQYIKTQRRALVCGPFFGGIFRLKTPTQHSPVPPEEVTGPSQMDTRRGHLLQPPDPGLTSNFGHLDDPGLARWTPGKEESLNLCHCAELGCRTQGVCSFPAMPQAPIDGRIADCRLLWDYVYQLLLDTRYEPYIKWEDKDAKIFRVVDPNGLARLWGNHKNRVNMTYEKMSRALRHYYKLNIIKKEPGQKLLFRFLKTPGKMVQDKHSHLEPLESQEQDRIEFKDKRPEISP
To be noted: protein: recombinant; tags: N-terminal GST; dsDNA, one strand shown. In outline: as §1

The target in test [16] is T11, ELF5 (Homo sapiens, UniProt Q9UKW6-2 1-255).
T11 sequence: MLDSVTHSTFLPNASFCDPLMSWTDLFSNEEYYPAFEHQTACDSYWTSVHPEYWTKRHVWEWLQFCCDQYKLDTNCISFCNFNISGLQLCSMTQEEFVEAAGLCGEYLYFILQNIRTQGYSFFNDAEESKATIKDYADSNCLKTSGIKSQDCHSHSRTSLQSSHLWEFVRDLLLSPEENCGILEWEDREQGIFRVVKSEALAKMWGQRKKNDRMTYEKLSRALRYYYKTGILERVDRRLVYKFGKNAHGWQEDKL
Conditions: protein: recombinant; tags: N-terminal GST; dsDNA, one strand shown. Summed up:
as §1

The target in test [17] is T12, ETV3 (Homo sapiens, UniProt P41162-2 1-143).
T12 sequence: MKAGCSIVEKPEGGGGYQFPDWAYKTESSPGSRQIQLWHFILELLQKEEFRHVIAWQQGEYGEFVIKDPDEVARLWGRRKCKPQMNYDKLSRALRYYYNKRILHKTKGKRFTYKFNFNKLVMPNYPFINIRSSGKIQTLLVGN
Conditions: protein: recombinant; tags: N-terminal GST; dsDNA, one strand shown. Summed up: as §1

For test [18], the target named is ETV6 (Homo sapiens, UniProt P41212 1-452). To be noted: protein: recombinant; tags: N-terminal GST; dsDNA, one strand shown. In outline:
as §1

ETV5, sequence (P41161 whole entry): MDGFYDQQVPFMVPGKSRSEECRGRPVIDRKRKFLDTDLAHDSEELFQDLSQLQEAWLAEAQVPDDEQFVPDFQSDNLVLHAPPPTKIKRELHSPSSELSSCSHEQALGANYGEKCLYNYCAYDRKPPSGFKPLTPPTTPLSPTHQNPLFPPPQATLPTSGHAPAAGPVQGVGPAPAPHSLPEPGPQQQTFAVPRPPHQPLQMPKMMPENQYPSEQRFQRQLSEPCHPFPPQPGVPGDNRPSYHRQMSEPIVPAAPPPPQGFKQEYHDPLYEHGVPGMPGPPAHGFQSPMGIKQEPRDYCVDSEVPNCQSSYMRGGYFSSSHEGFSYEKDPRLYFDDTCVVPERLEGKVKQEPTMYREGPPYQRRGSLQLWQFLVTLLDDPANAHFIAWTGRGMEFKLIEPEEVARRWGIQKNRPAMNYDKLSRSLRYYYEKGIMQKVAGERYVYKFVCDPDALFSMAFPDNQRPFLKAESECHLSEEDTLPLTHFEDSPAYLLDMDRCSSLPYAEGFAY
ELF4, sequence (Q99607 whole entry): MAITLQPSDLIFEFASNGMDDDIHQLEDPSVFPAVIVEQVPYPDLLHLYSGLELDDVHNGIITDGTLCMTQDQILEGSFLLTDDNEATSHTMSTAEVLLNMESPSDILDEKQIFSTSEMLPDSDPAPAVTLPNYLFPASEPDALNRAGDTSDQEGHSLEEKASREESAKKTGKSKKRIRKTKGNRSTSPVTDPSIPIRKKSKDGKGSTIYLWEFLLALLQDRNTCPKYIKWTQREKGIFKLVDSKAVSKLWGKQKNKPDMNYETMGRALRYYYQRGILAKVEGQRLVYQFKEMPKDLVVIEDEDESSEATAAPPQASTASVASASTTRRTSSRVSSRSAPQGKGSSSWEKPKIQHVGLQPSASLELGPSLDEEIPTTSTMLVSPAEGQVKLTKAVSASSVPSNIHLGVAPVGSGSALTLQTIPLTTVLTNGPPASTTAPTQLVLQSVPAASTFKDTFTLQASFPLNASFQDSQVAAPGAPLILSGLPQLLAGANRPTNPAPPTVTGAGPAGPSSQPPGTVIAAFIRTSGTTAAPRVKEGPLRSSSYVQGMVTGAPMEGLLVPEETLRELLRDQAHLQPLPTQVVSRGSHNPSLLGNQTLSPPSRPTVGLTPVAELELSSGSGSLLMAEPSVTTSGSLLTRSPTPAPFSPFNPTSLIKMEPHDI
ETV6, sequence (P41212 whole entry): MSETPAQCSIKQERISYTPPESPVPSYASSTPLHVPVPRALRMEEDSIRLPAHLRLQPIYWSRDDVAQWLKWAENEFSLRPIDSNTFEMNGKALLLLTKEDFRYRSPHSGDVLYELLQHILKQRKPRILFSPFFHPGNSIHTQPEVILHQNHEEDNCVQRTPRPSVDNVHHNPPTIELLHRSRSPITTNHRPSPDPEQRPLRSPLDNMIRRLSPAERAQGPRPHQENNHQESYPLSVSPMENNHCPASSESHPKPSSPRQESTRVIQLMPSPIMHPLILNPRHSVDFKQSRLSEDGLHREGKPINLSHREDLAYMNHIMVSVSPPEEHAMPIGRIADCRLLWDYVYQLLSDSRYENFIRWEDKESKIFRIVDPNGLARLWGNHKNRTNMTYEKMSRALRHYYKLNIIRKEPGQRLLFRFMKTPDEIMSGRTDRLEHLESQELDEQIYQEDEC
ETV1, sequence (P50549 whole entry): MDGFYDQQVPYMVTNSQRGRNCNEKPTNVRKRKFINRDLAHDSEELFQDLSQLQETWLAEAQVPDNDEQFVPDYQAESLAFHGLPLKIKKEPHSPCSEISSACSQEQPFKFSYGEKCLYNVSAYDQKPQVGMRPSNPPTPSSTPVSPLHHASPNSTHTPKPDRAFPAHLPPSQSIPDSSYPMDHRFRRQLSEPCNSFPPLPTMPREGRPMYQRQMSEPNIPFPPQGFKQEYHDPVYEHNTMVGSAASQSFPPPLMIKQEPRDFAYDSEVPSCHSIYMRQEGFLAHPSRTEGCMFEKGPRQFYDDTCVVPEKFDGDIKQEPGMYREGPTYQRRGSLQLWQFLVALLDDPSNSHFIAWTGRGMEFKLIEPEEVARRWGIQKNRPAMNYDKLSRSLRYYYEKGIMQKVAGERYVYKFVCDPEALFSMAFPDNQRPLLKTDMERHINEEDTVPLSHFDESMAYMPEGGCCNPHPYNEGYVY

With AATGAC, the binding signal is 1.47 fold enrichment (6-mer frequency, TF over GST control) in [1]; 1.35 fold enrichment (6-mer frequency, TF over GST control) in test [2]; 1.22 fold enrichment (6-mer frequency, TF over GST control) in [3]; 1.36 fold enrichment (6-mer frequency, TF over GST control) in [4]; 1.37 fold enrichment (6-mer frequency, TF over GST control) in test [5]; 1.35 fold enrichment (6-mer frequency, TF over GST control) in [6]. The binding signal in test [7] was 1.4 fold enrichment (6-mer frequency, TF over GST control); in test [8], 1.49 fold enrichment (6-mer frequency, TF over GST control); in [9] it was 1.16 fold enrichment (6-mer frequency, TF over GST control); in test [10], 1.4 fold enrichment (6-mer frequency, TF over GST control); in [11], 1.35 fold enrichment (6-mer frequency, TF over GST control); in test [12], 1.43 fold enrichment (6-mer frequency, TF over GST control). In addition, the binding signal in [13] is 1.45 fold enrichment (6-mer frequency, TF over GST control); in [14], 1.37 fold enrichment (6-mer frequency, TF over GST control); in [15] it was 1.29 fold enrichment (6-mer frequency, TF over GST control); in test [16] it was 1.36 fold enrichment (6-mer frequency, TF over GST control); in [17], 1.35 fold enrichment (6-mer frequency, TF over GST control); in [18], 1.49 fold enrichment (6-mer frequency, TF over GST control).
